Out of some 2,300 compounds screened, about 790 (34%) were called active. Some of the results follow. Measured potencies and affinities stand elsewhere. Values without a mark were called inactive. No rule for the calls is given here.

The nature of this experiment: THP-1 cell cytotoxicity, dose response, cytotoxicity control for non-replicating M. tuberculosis project (AID 489025). The settings on record: THP-1 cell viability; series mostly up to 40 µM; viability: at the top concentration.
As usually defined, the viability is a read-out of living cells in per cent, often relative to untreated cells. On to `Cc1cccc(C2=N/C(=C\c3cccnc3)C(=O)O2)c1`, for which the “viability” value is 117%.
Turning to `O=C(CCSc1nnc(-c2ccccc2)o1)N1CCOCC1`, the “viability” value was 114%.
The same measure for `Cc1cc(C)cc(OC(=O)c2cccnc2)c1`: 87.5%; for `O=C(OCn1nnc2ccccc2c1=O)c1ccc(N2CCOCC2)c([N+](=O)[O-])c1`: 105%.
As to `Cc1[nH]n(-c2ccccc2)c(=O)c1C=Nc1cnc2ccccc2c1`, the “viability” value was 103%.
The same measure for `Cc1cc(CN(C)C)c(O)c(C2(C)CCCCC2)c1`: 108%.
The same measure for `Cc1cccc(NC(=O)COC(=O)c2cc3ccccc3oc2=O)c1`: 114%.
Consider `O=C1NC(=O)C(=Cc2ccc(-c3ccc(Cl)cc3)o2)C(=O)N1`, for which the “viability” value is 113%.
For `O=C(Oc1c(-c2ccco2)oc2ccccc2c1=O)c1cccnc1`, the “viability” value is 73.6%.
The same measure for `COc1ccc(C(=O)CCN2CCCCCC2)cc1`: 75.2%; for `CC(C)COc1ccc(C(=O)CCN2CCCCC2)cc1`: 88.7%; for `COc1ccc2cc(C(=O)C3CCCN(Cc4ccccn4)C3)ccc2c1` (configuration not stated): 88%.
For the compound `O=C(CCN1CCCCCC1)c1ccccc1`, the “viability” value is 83.7%.
For `CCOc1ccc(OC(=O)c2ccc3c(=O)n4c(nc3c2)CCC4)cc1`, the “viability” value was 93.9%.
Turning to `O=C(CCSc1ccccc1)N1CCCC1`, the “viability” value is 109%.
`CC(C)Oc1ccc(C(=O)CCN2CCCCC2)cc1`: the “viability” value is 112%.
Take `CCOc1ccc(-c2nc3ccccc3c(=O)o2)cc1`: the “viability” value is 116%.
The same measure for `COc1ccc(NCC(=O)N2CCCC2)cc1Cl`: 87.4%.
On to `CC1C/C(=N/NC(=O)c2cccc(F)c2)c2ccc(O)cc2C1` (configuration not stated), for which the “viability” value is 91.1%.
Consider `CN1CCN(Cc2cc(C(C)(C)C)c(O)c(C(C)(C)C)c2)CC1`, for which the “viability” value is 104%.
For `COc1cc(/C=C2\C(=O)N(c3ccc(S(N)(=O)=O)cc3)N=C2C)ccc1OC(=O)c1ccco1`, the “viability” value was 112%.
The same measure for `CCC(C)n1nnc2c(=O)oc3ccccc3c21` (configuration not stated): 98.7%; for `COc1ccc(OCC(=O)N/N=C2\CCc3ccccc32)cc1`: 115%; for `Cc1ccc(NC(CC(=O)c2ccccc2)C(=O)O)cc1Cl` (configuration not stated): 113%.
The same measure for `CC(NC(=O)OCc1ccccc1)c1ccccc1` (configuration not stated): 76.8%.
Consider `O=C(c1cccc2cccc(O)c12)N1CCCCC1`, for which the “viability” value is 113%.
Regarding `CCc1ccc(C(=O)NC2CCCCC2)s1`, the “viability” value is 101%.
The same measure for `CC(C)(NO)/C(=N\O)c1ccccc1`: 92.4%; for `Cc1c(Cl)cccc1NC(=O)C1COc2ccccc2O1` (configuration not stated): 110%; for `O=S(=O)(CCN1CCN(c2ccccn2)CC1)c1ccc(Cl)cc1Cl`: 107%.
For the compound `O=C1NC(=O)N(Cc2ccc(F)cc2)C(=O)/C1=C\c1ccc([N+](=O)[O-])s1`, the “viability” value was 77%.
For the compound `O=C1NC(=O)C(=Cc2ccc(Oc3ccc([N+](=O)[O-])cc3)cc2)C(=O)N1`, the “viability” value was 103%.
The same measure for `COc1ccc(OC)c(N2C(=O)NC(=O)/C(=C/c3ccc([N+](=O)[O-])s3)C2=O)c1`: 92.7%.
As to `NNC(=O)COc1cccc(Oc2ccccc2)c1`, the “viability” value is 105%.
Turning to `CC(C(=O)OCC(=O)c1ccccc1)N1C(=O)C2C3CCC(C3)C2C1=O` (configuration not stated), the “viability” value is 98.3%.
As for `CC1=NN(C(=O)c2ccoc2C)C(O)(C(F)(F)F)C1` (configuration not stated), the “viability” value was 92.6%.
Take `CC1=NN(C(=O)c2csc(C)c2)C(O)(C(F)(F)F)C1` (configuration not stated): the “viability” value was 111%.
The same measure for `CCC(=O)c1ccc(OCC(=O)OCC(=O)c2cc(C)n(C3CC3)c2C)cc1`: 106%; for `Cc1ccsc1C(=O)OCC(=O)NCCC1=CCCCC1`: 87.4%.
Turning to `NCCCN1CCOCC1`, the “viability” value is 100%.
The same measure for `O=C1CC(N2CCC(C(=O)N3CCCCC3)CC2)C(=O)N1` (configuration not stated): 123%.
The same measure for `COC(=O)c1cc(/C=C/c2ccccc2)on1`: 89.5%; for `COc1ccc(C(=O)CC(=O)C(=O)NCCc2cccc(C)c2)cc1`: 99.6%; for `O=C1NC(=O)N(Cc2ccco2)C(=O)/C1=C\c1cccn1CCOc1ccc(Cl)cc1`: 93.3%.
For `CC(=O)c1c(O)cc(=O)n(-c2ccccc2)c1-c1ccc(C)cc1`, the “viability” value was 125%.
The same measure for `O=C(Nc1nnc(C2=COCCO2)o1)c1cccc(C(F)(F)F)c1`: 73.8%.
The same measure for `O=C(N/N=C/c1ccc(O)cc1)c1cccc(C(F)(F)F)c1`: 82.2%.
For the compound `Cc1cc(NC(=O)COC(=O)COc2ccc(C(=O)c3ccccc3)cc2)no1`, the “viability” value was 110%.
The same measure for `CC1=NN(C(=O)c2ccc(C)o2)C(O)(c2ccccc2)C1` (configuration not stated): 107%.
Regarding `CC1=NN(C(=O)COc2ccccc2)C(O)(c2ccccc2)C1` (configuration not stated), the “viability” value was 106%.
`CC1=NN(C(=O)c2ccccc2Cl)C(O)(c2ccccc2)C1` (configuration not stated): the “viability” value is 116%.
`CC1=NN(C(=O)c2ccccc2F)C(O)(c2ccc(Cl)cc2)C1` (configuration not stated): the “viability” value was 83.9%.
The same measure for `CSc1ccc(COC(=O)CCS(=O)(=O)c2ccc(C)cc2)cc1`: 116%; for `CCc1nnc(NC(=O)CN2CCN(c3ccccc3F)CC2)s1`: 96.1%; for `CCOC(=O)COc1c(-c2ccc(OC)cc2)oc2ccccc2c1=O`: 110%.
As for `O=C(OCc1nnc(-c2ccccc2)o1)c1cc([N+](=O)[O-])ccc1Cl`, the “viability” value was 122%.
The same measure for `CCCOc1ccc(N2CC(C(=O)Nc3ccccc3F)CC2=O)cc1` (configuration not stated): 110%; for `O=C(NC(=S)N1CCN(Cc2ccc3c(c2)OCO3)CC1)c1ccc(Cl)cc1`: 72.2%.
The same measure for `Nc1ccc(Nc2ccccc2)cc1`: 86.8%.
Regarding `CC(C)=CCN1CCN(CCC2=C(C)CCCC2(C)C)CC1CCO` (configuration not stated), the “viability” value is 80%.
The same measure for `CC(C)c1ccc(OCC(=O)NC2=NCCS2)cc1`: 97%.
The same measure for `O=C(Oc1ccccc1)c1ccc(NC(=O)c2ccco2)cc1`: 94.9%; for `O=C(/C=C/Nc1ccccc1O)c1ccco1`: 123%.
Regarding `CC1=NN(C(=O)COc2ccccc2C)C(O)(c2ccc(Cl)cc2)C1` (configuration not stated), the “viability” value was 70.8%.
Take `CC(C)(C)OC(=O)N/N=C\c1ccc(OC(=O)c2ccco2)cc1`: the “viability” value was 113%.
`O=C(Nc1nccs1)c1ccc(Br)cc1`: the “viability” value is 90.7%.
The same measure for `O=C(CNC(=O)c1ccc(Br)cc1)c1ccc(Br)cc1`: 101%; for `O=C(CNC(=O)c1ccccc1)OC1CCCCC1`: 92.2%; for `O=[N+]([O-])c1ncccc1Oc1nc(-c2cccnc2)nc2ccccc12`: 88%.
Consider `CCOc1ccc(N2CC(=O)Nc3ccccc3NCC2=O)cc1`, for which the “viability” value is 92.6%.
The same measure for `COC(=O)c1ccc(COC(=O)c2ccccn2)cc1`: 121%.
The same measure for `CCOc1cc(/C=N/NC(=O)c2ccccn2)ccc1OC(=O)c1cccs1`: 115%; for `CCOc1ccc(OCc2ccc(C(=O)OCc3ccccn3)o2)cc1`: 106%; for `O=C(N[C@@H]1C[C@H]2CC[C@@H]1C2)c1ccco1`: 123%.
The same measure for `Clc1ccc(SCCOCCN2CCc3ccccc3C2)cc1`: 87.8%; for `O=C(OCn1nnc2ccccc2c1=O)c1cccs1`: 121%.
With `COc1ccccc1C1=NOC(COC(=O)c2ccc([N+](=O)[O-])cc2)C1` (configuration not stated), the “viability” value was 100%.
Consider `Cc1ccc(-c2nnc(-c3cccs3)o2)cc1`, for which the “viability” value was 117%.
Regarding `Fc1ccc(-c2nnc(-c3ccc(F)cc3)o2)cc1`, the “viability” value was 92.1%.
Turning to `Fc1ccc(-c2nnc(CSc3nnc(-c4cccs4)o3)o2)cc1`, the “viability” value was 104%.
In the case of `COc1cccc(OCc2nnc(-c3cccs3)o2)c1`, the “viability” value is 119%.
For `O=C1N=c2ccccc2=C1c1c(O)n(-c2cccc(F)c2)[nH]c1=O`, the “viability” value was 120%.
The same measure for `CCCn1nnnc1NCc1ccc(C(C)C)cc1`: 117%.
The same measure for `Cc1ccnc(-n2c(C)cc(/C=C3\C(=O)NC(=S)N(C)C3=O)c2C)c1`: 106%; for `CCn1c(O)c(C(=O)CC2NCCc3ccccc32)c(=O)n(CC)c1=S` (configuration not stated): 108%; for `CCOc1ccc(NC(=O)CCc2ccc(C)o2)cc1`: 126%.
The same measure for `Cc1cc(C)c2c(=O)n(CC(=O)Nc3cccc(Cl)c3C)sc2n1`: 90.7%; for `COC(=O)c1ccc(COC(=O)CCS(=O)(=O)c2ccc(C)cc2)cc1`: 96.7%.
As for `COc1ccc(OCCOC(=O)CCS(=O)(=O)c2ccc(C)cc2)cc1`, the “viability” value is 86.2%.
The same measure for `COc1ccc(-c2cc(O)cc(O)c2)cc1`: 116%; for `Cc1ccc(OC(=O)CCS(=O)(=O)c2ccc(C)cc2)cc1`: 110%; for `COc1ccc(-c2cc(=O)oc(-c3cccc(C)c3)n2)cc1`: 101%.
The same measure for `COC(=O)COc1ccc(-c2ccccc2)cc1C=O`: 97.4%; for `COC(=O)COc1ccc2c(=O)c(-c3ccccc3)coc2c1`: 106%.
The same measure for `Cc1cc(Br)ccc1OCC(=O)NNC(=O)C(=O)Nc1ccccc1`: 111%.
`O=C1CCCC(O)=C1C=Nc1ccc2c(c1)oc1ccccc12`: the “viability” value was 95.8%.
The same measure for `C(#CCN1CCOCC1)COCc1ccccc1`: 105%.
In the case of `CC(CCc1ccccc1)NC(=O)COC(=O)c1cccs1` (configuration not stated), the “viability” value is 117%.
The same measure for `Cc1nc2scc(-c3ccccc3)c2c(=O)o1`: 110%.
Take `CCN(CC)c1ccc(NC2CC(=O)N(CCc3ccc(OC)cc3)C2=O)cc1` (configuration not stated): the “viability” value is 86.6%.
Take `O=C(OCc1nnc(-c2ccccc2)o1)c1ccc(Br)o1`: the “viability” value is 109%.
On to `CCCOC(=O)c1ccc(NC(=O)C2C3C=CC(O3)C2C(=O)O)cc1` (configuration not stated), for which the “viability” value is 107%.
The same measure for `C=CCNc1nc(C(=O)OCC(=O)c2cccc(Br)c2)cs1`: 112%; for `Fc1cccc2sc(N3CCCC3)nc12`: 99.3%.
With `Cc1ccc(NC(=S)C2=C(O)c3sccc3N(C)S2(=O)=O)cc1`, the “viability” value was 103%.
The same measure for `Cc1ccc(C(=O)N/N=C/C=C/c2ccccc2)cc1`: 88.7%; for `O=C(CCNc1ccc(Cl)c(C(F)(F)F)c1)c1ccco1`: 103%.
The same measure for `O=C(NCCSc1ccccc1)c1ccc(Br)cc1`: 99.8%; for `C/C(=N\NC(=O)c1ccccc1)c1nc2ccccc2n1C`: 116%.
The same measure for `COc1ccc(NC(=O)c2nc3ccccc3s2)cc1`: 115%.
Consider `CN(C)c1ccc(NC(=O)COC(=O)c2cc(Cl)ccc2[N+](=O)[O-])cc1`, for which the “viability” value is 123%.
Consider `CCOC(=O)CNc1ccc(C(=O)OCC)cc1[N+](=O)[O-]`, for which the “viability” value is 116%.
As for `CC(C)=CCN1CCN(Cc2cn(C(C)C)c3ccccc23)CC1CCO` (configuration not stated), the “viability” value was 85.5%.
The same measure for `COc1cccc2cc(-c3nc4ccccc4[nH]3)c(=O)oc12`: 107%; for `CSc1nc(=S)cc(C)[nH]1`: 122%; for `CC(NC(=O)c1cc([N+](=O)[O-])cc([N+](=O)[O-])c1)c1ccc(-n2ccnc2)cc1` (configuration not stated): 111%.
The same measure for `COc1ccccc1NC(=O)c1cnc(SC)nc1`: 108%.
As to `COc1cccc(NC(=O)c2cnc(SC)nc2)c1`, the “viability” value was 101%.
On to `Cc1ccc(S(=O)(=O)NCc2ccc(C(=O)NCCCN3CCC(Cc4ccccc4)CC3)cc2)cc1`, for which the “viability” value was 92.3%.
The same measure for `Nc1c(Cl)cc(Cl)cc1C(=O)OCC(=O)N1CCCC1`: 80%.
Take `COc1ccccc1-c1cc(SC)c(C#N)c(=O)o1`: the “viability” value is 97.9%.
As to `COc1ccccc1-c1nnc(-c2ccc(C)cc2)o1`, the “viability” value was 70.8%.
